Assay [1] addresses Progesterone receptor (Homo sapiens) (UniProt P06401). Kind of assay: qHTS assay to identify small molecule agonists of the progesterone receptor (PR) signaling pathway (AID 1346784; calls by dose curve; further: nearly all actives have a fitted effect of over 30% in size). The following applies: PR-UAS-bla HEK293T, beta-lactamase FRET ratio, 16 h; series mostly up to 92.4 µM. An outline of the steps:
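Agonist qHTS: compounds pinned onto 3,000 PR-UAS-bla HEK 293T cells per well in charcoal-stripped serum medium, 16hr at 37C, then beta-lactamase activity measured by LiveBLAzer FRET fluorescence after 2 hours at room temperature.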
On the technique in general: Quantitative high-throughput screening tests each substance at several concentrations.

The target is the same in assay [2]. Briefly: qHTS assay to identify small molecule antagonists of the progesterone receptor (PR) signaling pathway (AID 1346795; active means well fitted inhibition curve with a large enough effect in the signal ratio in the repeat runs, not every such curve was filed as active; the % refers to the signal ratio). To be noted: PR-UAS-bla HEK293T, beta-lactamase FRET ratio, 16 h; series mostly up to 92.4 µM. The procedure, abridged:
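Antagonist mode with agonist R5020 at 1 nM final and 16 hr incubation at 37C. Reporter was beta-lactamase driven by UAS in HEK293T (PR-UAS-bla), 2% charcoal-stripped serum; signal from LiveBLAzer FRET substrate, 2 hr at room temperature.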

Assay [3] in a line: qHTS assay to identify small molecule antagonists of the progesterone receptor (PR) signaling pathway - cell viability counter screen (AID 1346798). Further: nearly all actives have a fitted effect of over 50% in size. The following applies: PR-UAS-bla HEK293T viability, CellTiter-Glo luminescence, 16 h; series mostly up to 92.4 µM. An outline of the steps:
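Cytotoxicity read as CellTiter-Glo luminescence (30 min, room temperature) in the same wells as the beta-lactamase readout. HEK293T PR-UAS-bla cells in charcoal-stripped 2% FBS received compound and R5020, then 16 h at 37C, 5% CO2.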

Assay [4] can be described thus: qHTS assay to identify small molecule agonists of the progesterone receptor (PR) signaling pathway - cell viability counter screen (AID 1346799; calls by dose curve; further: nearly all actives have a fitted effect of over 45% in size). To be noted: PR-UAS-bla HEK293T viability, CellTiter-Glo luminescence, 16 h; series mostly up to 92.4 µM. An outline of the steps: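 Cytotoxicity measured by CellTiter-Glo luminescence (30 min, RT) in the same wells as the PR beta-lactamase agonist read. Those HEK293T cells had 16 h compound treatment at 37 C in 2% charcoal-stripped FBS medium.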

Assay [5] in a line: qHTS assay to identify small molecule antagonists of the TGF-beta/Smad signaling pathway - cell viability counter screen (AID 1346824). Further: nearly all actives have a fitted effect of over 50% in size. The following applies: SBE-bla HEK293T viability, CellTiter-Glo luminescence; series mostly up to 76.8 µM. The procedure, abridged: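 SBE-bla HEK 293T cells, incubated overnight, then compound plus 0.25 ng/mL TGF-beta1 (stock added) for 5 hr at 37 C. Viability was read in the same wells by CellTiter-Glo luminescence after 30 min at room temperature.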

Assay [6] in a line: qHTS assay to identify small molecule agonists of the TGF-beta/Smad signaling pathway - cell viability counter screen (AID 1346829). Further: top concentration of the series differs between compounds; nearly all actives have a fitted effect of over 45% in size. To be noted: SBE-bla HEK293T viability, CellTiter-Glo luminescence, 5 h; series mostly up to 76.8 µM. An outline of the steps: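 After overnight seating at 37 C and 5% CO2, reporter cells got compounds for 5 hr and FRET substrate for 2 hr; cell viability then came from CellTiter-Glo luminescence.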

Assay [7] can be described thus: qHTS assay to identify small molecule agonists of the TGF-beta/Smad signaling pathway (AID 1346859; active means well fitted activation curve with a large enough effect in the signal ratio in the repeat runs, not every such curve was filed as active; the % refers to the signal ratio). To be noted: SBE-bla HEK293T, TGF-beta/Smad beta-lactamase reporter, 5 h; series mostly up to 76.8 µM. An outline of the steps: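 Fluorescence (ex 405 nm; em 460 and 530 nm) was read 2 h after LiveBLAzer FRET substrate at RT. The preceding compound treatment of overnight-plated SBE-bla HEK293T cells lasted 5 h at 37 C.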

Assay [8] has as its target Thyrotropin-releasing hormone receptor (Homo sapiens) (UniProt P34981). Briefly: qHTS assay to identify small molecule antagonists of the thyrotropin-releasing hormone receptor (TRHR) signaling pathway (AID 1346877; active means well fitted inhibition curve with a large enough effect in the repeat runs, not every such curve was filed as active). To be noted: TRHR-HEK293, TRH-induced calcium fluorescence, antagonist mode; series mostly up to 51.3 µM. The procedure, abridged:
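Screening used HEK293 cells engineered with TRHR, with a brief 5 min room-temperature compound exposure preceding addition of TRH to 1 nM. The read-out was kinetic calcium-dye fluorescence, concentration-response from 15 doses in triplicate.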

For assay [9] the target is unchanged. Briefly: qHTS assay to identify small molecule agonists of the thyrotropin-releasing hormone receptor (TRHR) signaling pathway (AID 1346891; calls by dose curve). To be noted: TRHR-HEK293 calcium fluorescence, agonist mode; series mostly up to 57.6 µM. The procedure, abridged:
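Agonist-mode intracellular calcium readout: kinetic fluorescence over 3 min at 1 s intervals after compound addition to TRHR-HEK293 cells (18 h seeded, 2 h dye-loaded at 37 C). Fifteen concentrations, triplicates.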

A short description of assay [10]: Human pregnane X receptor (PXR) small molecule agonists, qHTS cell viability counter screen (AID 1346977). Further: nearly all actives have a fitted effect of over 50% in size. Further: potency means the concentration at half of the fitted maximal effect. To be noted: PXR-Luc HepG2 viability, CellTiter-Fluor, 24 h; series mostly up to 92.4 µM. An outline of the steps: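 Same-well viability read: CellTiter-Fluor added after 23 hr compound exposure, fluorescence measured 1 hr later. Cells were PXR-Luc HepG2 seeded at 2,000/well in 5% charcoal-stripped FBS medium, rested 5 hr before dosing at 37 C.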

Assay [11] is described as follows: Caspase-3/7 induction in HepG2 cells by small molecules, qHTS assay (AID 1346978). Further: nearly all actives have a fitted effect of over 15% in size. Further: potency means the concentration at half of the fitted maximal effect. The following applies: HepG2 caspase-3/7 activation, Caspase-Glo luminescence, 17 h; series mostly up to 92.4 µM. The procedure, abridged: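 Wild-type HepG2 cells, 2,000/well, settled 5 hr at 37 C and 5% CO2, then compound-treated for 17 hr; caspase-3/7 activity read by luminescent Caspase-Glo 3/7 after 30 min at room temperature.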

Assay [12] is described as follows: Caspase-3/7 induction in CHO-K1 cells by small molecules, qHTS assay (AID 1346980). Further: nearly all actives have a fitted effect of over 15% in size. To be noted: CHO-K1 caspase-3/7 induction, Caspase-Glo luminescence, 17 h; series mostly up to 92.4 µM. An outline of the steps: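 Wild-type CHO-K1 cells exposed to compounds for 17hr at 37 C, 5% CO2. Caspase-3/7 activity then measured by Caspase-Glo 3/7 luminescence after 30min at room temperature.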

A short description of assay [13]: Caspase-3/7 induction in HepG2 cells by small molecules, qHTS cell viability counter screen (AID 1346981). Further: nearly all actives have a fitted effect of over 30% in size. To be noted: CellTiter-Fluor fluorescence, 17 h; series mostly up to 92.4 µM. An outline of the steps:
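Multiplexed with the caspase-3/7 assay: HepG2 cells, 16 hr compound treatment, CellTiter-Fluor viability detection by fluorescence.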

For assay [14], the target named is Nuclear receptor subfamily 1 group I member 2 (Homo sapiens) (UniProt O75469). Kind of assay: Human pregnane X receptor (PXR) small molecule agonists, qHTS assay (AID 1346982). Further: nearly all actives have a fitted effect of over 35% in size. The following applies: PXR-Luc HepG2, CYP3A4 luciferase reporter, 24 h; series mostly up to 92.4 µM. An outline of the steps: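 We seeded PXR-Luc HepG2 cells in assay medium containing 5% charcoal-stripped FBS, added compounds 5 hr later, incubated 24 hr, and read luminescence with ONE-Glo reagent.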

In assay [15] the target is Cytochrome P450 2D6 (Homo sapiens) (UniProt P10635). Kind of assay: Cytochrome P450 Family 2 Subfamily D Member 6 (CYP2D6) small molecule antagonists: luciferase reporter qHTS assay (AID 1671196). Further: nearly all actives have a fitted effect of over 50% in size. To be noted: P450-Glo CYP2D6 enzyme assay, luciferin luminescence, 1 h; series mostly up to 115 µM. An outline of the steps: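 Luminescence (RLU), read 20 min after detection reagent, indicated CYP2D6 conversion of proluciferin to luciferin during a 1 h NADPH-dependent reaction at room temperature.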
A general note: A reporter such as luciferase makes a cellular process visible.

Assay [16] is described as follows: Caspase-3/7 induction in CHO-K1 cells by small molecules, qHTS cell viability counter screen (AID 1346979). Further: nearly all actives have a fitted effect of over 35% in size. Further: potency means the concentration at half of the fitted maximal effect. The following applies: CellTiter-Fluor fluorescence, 17 h; series mostly up to 92.4 µM. The procedure, abridged:
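Cytotoxicity counter screen: CellTiter-Fluor added to compound-treated wild-type CHO-K1 cells at 16 h (37C, 5% CO2), fluorescence measured 1 h later; same wells as caspase-3/7 measurement.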

Assay [17] deals with Cytochrome P450 2C19 (Homo sapiens) (UniProt P33261). Kind of assay: Cytochrome P450 Family 2 Subfamily C Member 19 (CYP2C19) small molecule antagonists: luciferase reporter qHTS assay (AID 1671197). Further: nearly all actives have a fitted effect of over 65% in size. Further: potency means the concentration at half of the fitted maximal effect. The following applies: P450-Glo CYP2C19 enzyme, luciferin luminescence, 1 h; series mostly up to 115 µM. The procedure, abridged:
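Inhibition of CYP2C19 was scored from loss of luminescence in a P450-Glo proluciferin substrate assay, NADPH-started and run 1 h at 37C, with ketoconazole as positive control.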

Drawing on PubChem BioAssay (Tox21), this text covers Potency and outcome for 6 compounds.

Records with an inconclusive call do not appear. A structure can be active in one record and inactive in another. Activity calls are given as the source filed them. Unless noted, the call rests on the fitted dose curve; in most records, active means well fitted curve in the direction sought with a large enough effect in the repeat runs; inconclusive means weak or mixed curves; inactive means no such curve, though single readings can be large; an effect the other way counts as inactive or inconclusive.

Chain of Cytochrome P450 2D6 (Homo sapiens) (P10635 whole entry, looked up): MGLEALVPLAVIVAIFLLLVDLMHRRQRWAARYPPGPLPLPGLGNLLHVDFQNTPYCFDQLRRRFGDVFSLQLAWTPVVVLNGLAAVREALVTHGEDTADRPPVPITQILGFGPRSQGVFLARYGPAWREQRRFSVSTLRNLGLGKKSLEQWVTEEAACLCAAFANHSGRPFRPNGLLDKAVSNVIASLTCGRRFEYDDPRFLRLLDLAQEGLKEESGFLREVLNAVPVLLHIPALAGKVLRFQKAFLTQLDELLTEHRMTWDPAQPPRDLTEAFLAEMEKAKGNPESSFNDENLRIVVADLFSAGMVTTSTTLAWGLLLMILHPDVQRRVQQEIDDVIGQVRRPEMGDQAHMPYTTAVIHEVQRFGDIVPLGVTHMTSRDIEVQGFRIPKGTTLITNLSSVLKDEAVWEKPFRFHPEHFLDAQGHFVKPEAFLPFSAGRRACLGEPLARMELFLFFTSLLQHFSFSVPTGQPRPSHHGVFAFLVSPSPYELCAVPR
Chain of Thyrotropin-releasing hormone receptor (Homo sapiens) (P34981 whole entry, looked up): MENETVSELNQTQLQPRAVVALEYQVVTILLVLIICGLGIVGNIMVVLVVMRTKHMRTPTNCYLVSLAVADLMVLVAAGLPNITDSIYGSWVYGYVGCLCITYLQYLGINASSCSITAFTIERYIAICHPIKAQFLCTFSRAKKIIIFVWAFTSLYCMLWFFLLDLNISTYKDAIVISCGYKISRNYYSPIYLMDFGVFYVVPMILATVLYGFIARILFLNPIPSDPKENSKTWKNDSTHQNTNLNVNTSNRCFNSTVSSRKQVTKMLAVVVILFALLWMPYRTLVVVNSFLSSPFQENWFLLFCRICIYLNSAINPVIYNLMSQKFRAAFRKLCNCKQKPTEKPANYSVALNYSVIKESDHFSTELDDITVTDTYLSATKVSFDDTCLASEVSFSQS
Chain of Cytochrome P450 2C19 (Homo sapiens) (P33261 whole entry, looked up): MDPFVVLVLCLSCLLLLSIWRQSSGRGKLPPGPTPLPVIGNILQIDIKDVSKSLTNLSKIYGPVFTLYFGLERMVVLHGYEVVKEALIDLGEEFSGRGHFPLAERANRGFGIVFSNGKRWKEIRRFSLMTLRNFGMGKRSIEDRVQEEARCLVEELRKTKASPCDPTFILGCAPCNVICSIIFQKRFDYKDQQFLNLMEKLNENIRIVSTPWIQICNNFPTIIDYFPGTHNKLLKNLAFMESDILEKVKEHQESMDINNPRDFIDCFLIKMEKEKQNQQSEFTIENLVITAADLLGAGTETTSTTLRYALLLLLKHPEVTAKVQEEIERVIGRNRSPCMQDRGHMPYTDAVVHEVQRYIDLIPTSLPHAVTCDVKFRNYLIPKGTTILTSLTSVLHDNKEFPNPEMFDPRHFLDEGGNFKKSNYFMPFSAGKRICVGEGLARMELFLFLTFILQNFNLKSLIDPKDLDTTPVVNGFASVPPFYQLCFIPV
Chain of Progesterone receptor (Homo sapiens) (P06401 whole entry, looked up): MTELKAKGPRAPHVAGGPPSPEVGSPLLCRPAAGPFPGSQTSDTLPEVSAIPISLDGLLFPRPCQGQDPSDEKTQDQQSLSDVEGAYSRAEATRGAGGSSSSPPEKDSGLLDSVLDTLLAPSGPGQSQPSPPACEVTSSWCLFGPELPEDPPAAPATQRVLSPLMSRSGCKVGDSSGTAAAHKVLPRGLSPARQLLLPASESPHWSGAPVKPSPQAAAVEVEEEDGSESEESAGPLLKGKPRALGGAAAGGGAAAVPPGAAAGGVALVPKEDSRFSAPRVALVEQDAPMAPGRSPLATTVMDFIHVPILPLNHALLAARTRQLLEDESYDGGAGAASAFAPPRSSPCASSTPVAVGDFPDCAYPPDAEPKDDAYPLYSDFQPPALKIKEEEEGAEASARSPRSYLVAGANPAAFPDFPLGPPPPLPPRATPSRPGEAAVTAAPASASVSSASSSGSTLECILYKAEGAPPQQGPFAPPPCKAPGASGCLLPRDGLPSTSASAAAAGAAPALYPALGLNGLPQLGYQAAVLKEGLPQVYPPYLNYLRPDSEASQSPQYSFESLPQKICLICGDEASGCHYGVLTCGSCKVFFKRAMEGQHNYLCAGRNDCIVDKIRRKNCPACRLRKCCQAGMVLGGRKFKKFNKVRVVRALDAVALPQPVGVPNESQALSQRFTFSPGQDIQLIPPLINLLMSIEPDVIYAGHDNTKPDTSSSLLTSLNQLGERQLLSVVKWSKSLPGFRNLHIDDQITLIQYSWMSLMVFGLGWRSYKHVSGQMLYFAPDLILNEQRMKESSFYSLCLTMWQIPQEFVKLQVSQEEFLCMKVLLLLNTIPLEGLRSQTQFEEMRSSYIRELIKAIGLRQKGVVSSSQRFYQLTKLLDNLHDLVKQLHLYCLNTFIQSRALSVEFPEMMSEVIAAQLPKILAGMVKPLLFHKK
Chain of Nuclear receptor subfamily 1 group I member 2 (Homo sapiens) (O75469 whole entry, looked up): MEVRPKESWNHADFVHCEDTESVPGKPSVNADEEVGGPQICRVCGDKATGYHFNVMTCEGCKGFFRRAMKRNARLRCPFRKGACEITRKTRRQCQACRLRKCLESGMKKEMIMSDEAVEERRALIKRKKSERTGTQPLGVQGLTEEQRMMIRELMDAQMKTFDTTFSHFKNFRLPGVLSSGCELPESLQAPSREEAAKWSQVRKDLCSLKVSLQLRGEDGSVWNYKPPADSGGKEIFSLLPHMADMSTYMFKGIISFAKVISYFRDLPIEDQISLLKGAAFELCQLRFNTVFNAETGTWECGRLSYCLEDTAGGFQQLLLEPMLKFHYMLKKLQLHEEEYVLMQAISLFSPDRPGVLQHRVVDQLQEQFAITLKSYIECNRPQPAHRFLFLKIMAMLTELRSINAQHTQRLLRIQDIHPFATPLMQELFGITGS

With `COC(=O)CCCCC(=O)OC`, the Potency entry in assay [1], in assay [2], in [3], in assay [4], in assay [5] and in assay [6] was “inactive” each time. Moreover, the Potency entry in assay [7], in assay [8], in assay [10], in assay [11], in assay [12] and in assay [13] was “inactive” each time. Further, the Potency entry in [14] and in [15] was “inactive” in each case. The result in [9] was inactive.

On to `O=C1OC(=O)c2c(Cl)c(Cl)c(Cl)c(Cl)c21`, for which the Potency entry in assay [1], in assay [2], in assay [3], in assay [4], in assay [5] and in [6] was “inactive” each time. Further, the Potency entry in assay [7], in [8], in [10], in assay [11], in assay [12] and in [13] was “inactive” throughout. Besides, the Potency result in assay [14] and in assay [15] was “inactive” in each case. Also, the result in [9] was inactive.

Take `Cc1cc(C)cc(O)c1`: the Potency result in assay [1], in assay [2], in assay [3], in assay [4], in assay [5] and in assay [6] was “inactive” throughout. Also, the Potency entry in [7], in assay [8], in assay [12], in assay [14] and in assay [15] was “inactive” in each case. Also, in assay [9], the result was inactive. Also, the Potency is 6.31 µM (active) and inactive in [10]; 12.2 µM (active) and inactive in [11]; 1.73 µM (active) and inactive in assay [16].

On to `Cc1ccncc1`, for which the Potency entry in assay [1], in assay [2], in [3], in assay [4], in assay [5] and in assay [6] was “inactive” throughout. The Potency result in assay [7], in [8], in [10], in assay [11], in assay [12] and in [13] was “inactive” each time. In addition, the Potency entry in assay [14], in assay [15] and in assay [17] was “inactive” in each case. Also, the outcome in [9] was inactive.

As to `NC(N)=S`, the Potency entry in assay [1], in [2], in [3], in [4], in [5] and in assay [6] was “inactive” throughout. Besides, the Potency result in assay [7], in assay [8], in assay [10], in [11], in assay [12] and in assay [13] was “inactive” each time. Besides, the Potency entry in [14] and in assay [15] was “inactive” throughout. Besides, the outcome in [9] was inactive. Also, in assay [17], the Potency was 39.1 µM (active).

In the case of `CCCOCC(C)O` (configuration not stated), the Potency result in assay [1], in assay [2], in assay [3], in [4], in [5] and in assay [6] was “inactive” each time. Further, the Potency entry in assay [7], in [8], in assay [10], in assay [11], in assay [12] and in assay [13] was “inactive” each time. For the same compound, the Potency result in [14] and in assay [15] was “inactive” each time. Besides, in [9], the result was inactive.
